Experimental findings from PubChem BioAssay AID434970 (Sanford-Burnham Center for Chemical Genomics, 2010) are described below.

About 310 (2.8%) of roughly 11,000 compounds were called active. Rule as the data show it: active = activity change below about -85%; inactive = the rest. What follows is part of a selection rich in actives, with near analogues and random picks from the rest.

This test has as its system intestinal alkaline phosphatase [Mus musculus]. Description: activators of mouse IAP, confirmation, biochemical, luminescence, single concentration (AID 434970). The conditions noted are these: purified mouse IAP, CDP-Star luminescence, 30 min, at 10 µM; activation factor: measured here: IAP activation factor, stronger effect = higher value; activity change, negative = activation: stronger effect = lower value.
Consider `COc1ccc(C2=NOC(Cn3nc(-c4ccccc4)cc3C(=O)NCc3ccc(C)cc3)C2)cc1` (stereo not given), for which the activation factor was determined as 1.57 and the activity change, negative = activation was -57.5% (inactive).

As to `Cc1onc(-c2ccccc2)c1CNC(=O)Nc1cccc(Cl)c1`, the activation factor is 2.33 and the activity change, negative = activation was -133% (active).

For the compound `Cc1ccc(-c2nnc(SCC(=O)NNC(=O)COc3cccc4ccccc34)n2C)cc1`, the activation factor was 1.03 and the activity change, negative = activation was -3.2% (inactive).

As to `CCOCCCNC(=O)c1ccccc1SCC`, the activation factor stood at 1.04 and the activity change, negative = activation was -4% (inactive).

As for `C#CCOCCOCCOCCNc1nc(N2CCN(C(=O)CCCCCCCCCCNC(=O)[C@H]([C@@H](C)CC)n3cc(CCCCN=C(N)N)nn3)CC2)nc(N2CCN(C(=O)CCCCCCCCCCNC(=O)[C@H](CCCCN)n3cc(C)nn3)CC2)n1`, the activation factor amounted to 8.54 and the activity change, negative = activation was -754% (active).

As for `COc1cc(C2CC(=O)Oc3ccc(C(C)(C)C)cc32)cc(OC)c1OC` (stereo not given), the activation factor was determined as 1.07 and the activity change, negative = activation was -6.8% (inactive).

For `COc1ccc(C2CC(c3ccc(Cl)cc3)=NN2c2ccc(S(N)(=O)=O)cc2)cc1` (stereo not given), the activation factor is 1.6 and the activity change, negative = activation is -59.8% (inactive).

As for `CC(C)n1cc(CN2CCC(C(=O)Nc3cccc(-c4cccc(Cl)c4)c3)CC2)cn1`, the activation factor was 3.97 and the activity change, negative = activation was -297% (active).

On to `CCOc1ccccc1NC(=O)C1CCCN(C(=O)Nc2ccccc2)C1` (stereo not given), for which the activation factor was 0.961 and the activity change, negative = activation is 3.9% (inactive).

Consider `C#CCOCCOCCOCCNc1nc(N2CCN(C(=O)CCCCCCCCCCNC(=O)Cn3cc(C[C@@H](C)O)nn3)CC2)nc(N2CCN(C(=O)CCCCCCCCCCNC(=O)[C@H](CCCCN)n3cc(C[C@@H](C)CC)nn3)CC2)n1`, for which the activation factor was 2.76 and the activity change, negative = activation is -176% (active).

As for `CCC(C)c1ccc(NC(=O)C2CC2)cc1` (stereo not given), the activation factor was found to be 1.07 and the activity change, negative = activation is -7.35% (inactive).

Turning to `COc1ccc(OC)c(NC(=O)Cn2c(=O)n(CC(=O)NCc3ccco3)c(=O)c3ccccc32)c1`, the activation factor is 0.997 and the activity change, negative = activation is 0.3% (inactive).

On to `COc1cccc(NC(=O)C2CCN(Cc3cnn(-c4ccccc4)c3-n3cccc3)CC2)c1`, for which the activation factor turned out to be 2.01 and the activity change, negative = activation is -101% (active).

In the case of `COc1ccccc1CNC(=O)CCCOc1cc(=O)n(C)c2ccccc12`, the activation factor worked out at 0.997 and the activity change, negative = activation was 0.3% (inactive).

On to `CC1N(O)C(C)(C)C(c2ccccc2)=[N+]1[O-]` (stereo not given), for which the activation factor was 1.08 and the activity change, negative = activation is -7.85% (inactive).

In the case of `CCOC(=O)c1cccc(NC(=O)CCS(=O)(=O)c2cccs2)c1`, the activation factor was 1.01 and the activity change, negative = activation is -0.85% (inactive).

In the case of `CCOC(=O)C1=CN(Cc2cccc(F)c2)S(=O)(=O)NC1c1ccc(F)c(Cl)c1` (stereo not given), the activation factor worked out at 0.881 and the activity change, negative = activation was 11.9% (inactive).

Consider `COc1ccccc1[C@H]1C(c2ccc(F)cc2)=NN(c2ccccc2)[C@@H]1CO`, for which the activation factor amounted to 1.49 and the activity change, negative = activation was -48.9% (inactive).

On to `O=C(N/N=C/c1ccc([N+](=O)[O-])o1)c1ccccc1NS(=O)(=O)c1cccs1`, for which the activation factor came to 0.375 and the activity change, negative = activation was 62.5% (inactive).

For the compound `Cc1ccc(S(=O)(=O)NNC(=O)C2CCN(S(=O)(=O)c3ccc(C)cc3)CC2)cc1`, the activation factor amounted to 0.962 and the activity change, negative = activation was 3.85% (inactive).

Regarding `CCCNC(=O)c1ccccc1NC(=O)CN(c1ccccc1OCC)S(C)(=O)=O`, the activation factor was found to be 1.15 and the activity change, negative = activation is -15.4% (inactive).

As to `O=C(CSc1nnc(C2CC2)n1Cc1ccccc1)N1CCN(S(=O)(=O)c2ccccc2)CC1`, the activation factor amounted to 1.04 and the activity change, negative = activation is -4.25% (inactive).

As for `S=C(Nc1cccc(Cl)c1)NC1CC2CCCC(C1)N2C1CCCC1` (stereo not given), the activation factor was determined as 1.44 and the activity change, negative = activation was -44.3% (inactive).

Take `C#CCOCCOCCOCCNc1nc(N2CCN(C(=O)CCCCCCCCCCNC(=O)[C@H](CCCCN)n3cc(CCCC(=O)O)nn3)CC2)nc(N2CCN(C(=O)CCCCCCCCCCNC(=O)[C@H](CCCN=C(N)N)n3cc(C[C@@H](C)CC)nn3)CC2)n1`: the activation factor is 2.67 and the activity change, negative = activation was -167% (active).

As to `O=C1c2ccccc2[C@@H]2C[C@@H](O)[C@H](Nc3ccccc3Cl)CCN12`, the activation factor was 0.989 and the activity change, negative = activation is 1.1% (inactive).

As for `CCOC(=O)C1C(C(=O)OC)=C(C2=CCCCC2)c2ccccc2N1S(=O)(=O)C(F)(F)F` (stereo not given), the activation factor amounted to 0.97 and the activity change, negative = activation was 3% (inactive).

`O=C(c1cccs1)n1nc(-c2ccccc2)nc1NCc1ccco1`: the activation factor is 0.857 and the activity change, negative = activation is 14.4% (inactive).

For the compound `Cc1cc(=O)c2cc(Br)ccc2[nH]1`, the activation factor stood at 0.944 and the activity change, negative = activation was 5.65% (inactive).

In the case of `CCOC(=O)Cn1c(=O)c(-c2ccccc2NCc2ccccc2)nc2ccccc21`, the activation factor is 0.764 and the activity change, negative = activation is 23.5% (inactive).

`O=C(CSc1ncccn1)NCc1ccccc1`: the activation factor was 1.02 and the activity change, negative = activation is -2% (inactive).

As to `COc1ccc(NC(=O)Nc2ccc3c(c2)C(=O)N([C@H](C)CO)C[C@H](C)[C@@H](CN(C)C(=O)Nc2ccc(C(F)(F)F)cc2)O3)cc1`, the activation factor turned out to be 1.69 and the activity change, negative = activation was -68.8% (inactive).

For `COc1cc(NC(=O)c2ccccc2)cc(OC)c1`, the activation factor was found to be 0.99 and the activity change, negative = activation is 0.95% (inactive).

As to `Cc1cccc(NC(=O)NC2CCCCCCC2)c1`, the activation factor was 2.45 and the activity change, negative = activation is -145% (active).

With `Cc1ccc(C)c(CN2CCC(CNC(=O)Nc3ccc(F)c(Cl)c3)CC2)c1`, the activation factor is 1.98 and the activity change, negative = activation was -97.9% (active).

Regarding `C#CCOCCOCCOCCNc1nc(N2CCN(C(=O)CCCCCCCCCCNC(=O)[C@H](CCCCN)n3cc(CCO)nn3)CC2)nc(N2CCN(C(=O)CCCCCCCCCCNC(=O)[C@H](CCCN=C(N)N)n3cc(C[C@@H](C)CC)nn3)CC2)n1`, the activation factor came to 3.04 and the activity change, negative = activation was -204% (active).

For the compound `COc1ccccc1C(=O)N1CCN=C1SC`, the activation factor was found to be 0.943 and the activity change, negative = activation was 5.75% (inactive).

Regarding `COc1ccc(NC(=O)Nc2ccc3c(c2)C(=O)N([C@H](C)CO)C[C@H](C)[C@@H](CN(C)C(=O)Nc2ccccc2)O3)cc1`, the activation factor worked out at 1.59 and the activity change, negative = activation is -59.5% (inactive).

As for `COc1ccccc1NS(=O)(=O)c1ccc(C)c(C(N)=O)c1`, the activation factor was found to be 0.925 and the activity change, negative = activation was 7.5% (inactive).

Take `COc1cccc(-c2csc(NC(=O)Nc3ccccc3)n2)c1`: the activation factor was 2.11 and the activity change, negative = activation was -111% (active).

Take `CCN(CC)C(C(=O)Nc1ccc(C(C)C)cc1)c1ccc2c(c1)OCO2` (stereo not given): the activation factor was 1.48 and the activity change, negative = activation is -48.4% (inactive).
